# The panel holds about 79,000 compounds, 15% with a hit somewhere; the sample as a whole holds those more often. Unmarked numbers belong to inactive results. The source made the active and inactive calls. Cut-off read from the data, not from the text of the source: active = growth inhibition above about 70%; inactive = the rest.
# How the values were obtained:
# [1] = NCI Yeast Anticancer Drug Screen. Data for the rad52 strain (AID 147);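 note: 0% = growth of vehicle-treated control cultures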; conditions: S. cerevisiae rad52 mutant growth inhibition, active compounds read high
# Method in brief: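 Genetically altered yeast (DNA damage repair defect) treated with compound; inhibition calculated relative to vehicle.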
# [2] = NCI Yeast Anticancer Drug Screen. Data for the wt1 strain (AID 149);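 note: 0% = growth of vehicle-treated wt1 cultures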; conditions: S. cerevisiae wt1 strain (SPY 50644) growth inhibition, active compounds read high
# Method in brief: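 Growth inhibition read against vehicle controls after compound exposure of the wt1 yeast strain.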
# [3] = NCI Yeast Anticancer Drug Screen. Data for the rad50EPP+ strain (AID 151);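 note: 0% = growth of vehicle-treated control cultures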; conditions: S. cerevisiae rad50 mutant strain, active compounds read high
# Method in brief: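 Strain rad50EPP+; compound exposure; % growth inhibition vs vehicle.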
# [4] = NCI Yeast Anticancer Drug Screen. Data for the mgt1 strain (AID 153); conditions: S. cerevisiae mgt1 mutant growth inhibition, active compounds read high
# Method in brief: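 Read-out: yeast growth inhibition vs vehicle control. Strain mgt1, drawn from a panel altered in DNA damage repair or cell cycle control.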
# [5] = NCI Yeast Anticancer Drug Screen. Data for the rad50 strain (AID 155);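 note: 0% = growth of vehicle-only cultures of the same strain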; conditions: S. cerevisiae rad50 strain growth inhibition, active compounds read high
# Method in brief: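 Readout: growth inhibition relative to vehicle-treated cultures. Compound exposure was carried out in a genetically defined yeast strain deficient in DNA damage repair.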
# [6] = NCI Yeast Anticancer Drug Screen. Data for the mec2-1 strain (AID 157); conditions: S. cerevisiae mec2-1 strain, active compounds read high
# Method in brief: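 Cells of the genetically defined mec2-1 yeast strain are incubated with test compound. Inhibition of growth is calculated against vehicle-treated controls.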
# [7] = NCI Yeast Anticancer Drug Screen. Data for the rad14 strain (AID 159);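 note: 0% = growth of vehicle-treated control cultures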; conditions: S. cerevisiae rad14 strain growth inhibition, active compounds read high
# Method in brief: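 Growth inhibition vs vehicle controls; genetically altered yeast strain (DNA damage repair defect) treated with test compounds.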
# [8] = NCI Yeast Anticancer Drug Screen. Data for the sgs1 mgt1 strain (AID 161);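 note: 0% = growth of cultures given vehicle only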; conditions: S. cerevisiae sgs1 mgt1 strain, active compounds read high
# Method in brief: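 Read-out: growth inhibition vs vehicle controls. Cells: mutant yeast strain deficient in DNA damage repair.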
# [9] = NCI Yeast Anticancer Drug Screen. Data for the CLN2oe strain (AID 163);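 note: 0% = growth of vehicle-only control cultures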; conditions: S. cerevisiae CLN2oe strain, active compounds read high
# Method in brief: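 Strain altered in cell-cycle control, incubated with compound; growth compared to solvent-treated controls.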
# [10] = NCI Yeast Anticancer Drug Screen. Data for the cln2 rad14 strain (AID 165);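 note: 0% = growth equal to vehicle treated cultures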; conditions: S. cerevisiae cln2 rad14 strain, active compounds read high
# Method in brief: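 The screen exposed genetically defined yeast (cln2 rad14) to test compounds and scored growth inhibition relative to vehicle-treated controls.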
# [11] = NCI Yeast Anticancer Drug Screen. Data for the bub3 strain (AID 167); conditions: S. cerevisiae bub3 mutant strain, active compounds read high
# Method in brief: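 Readout: yeast growth inhibition, expressed relative to vehicle-only wells. The test organism is a mutant strain from a panel with lesions in DNA repair or checkpoint genes.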
# [12] = NCI Yeast Anticancer Drug Screen. Data for the wt2 strain (AID 169);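 note: 0% = growth of vehicle-treated yeast cultures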; conditions: S. cerevisiae wt2 strain growth inhibition, active compounds read high
# Method in brief: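 Steps: yeast strain treated with compound; growth recorded; inhibition calculated relative to cultures given vehicle alone.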
# [13] = NCI Yeast Anticancer Drug Screen. Data for the mlh1 strain (AID 171);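 note: 0% = growth of vehicle-treated control cultures of the same strain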; conditions: S. cerevisiae mlh1 strain growth inhibition, active compounds read high
# Method in brief: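 Yeast screen: mutant strain plus compound, growth scored against vehicle control wells.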
# [14] = NCI Yeast Anticancer Drug Screen. Data for the sgs1 strain (AID 173);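 note: 0% = growth of vehicle-only control cultures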; conditions: S. cerevisiae sgs1 mutant, active compounds read high
# Method in brief: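 Inhibition of yeast growth served as the measure. The mutant strain was treated with each compound, and growth was normalised to cultures receiving vehicle alone.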
# [15] = NCI Yeast Anticancer Drug Screen. Data for the mlh1 rad18 strain (AID 175); conditions: S. cerevisiae mlh1 rad18 strain growth inhibition, active compounds read high
# Method in brief: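 Compound-treated yeast growth, normalised to vehicle controls. Strain bears defined DNA repair mutations.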
# [16] = NCI Yeast Anticancer Drug Screen. Data for the rad18 strain (AID 177); conditions: S. cerevisiae rad18 mutant growth inhibition, active compounds read high
# Method in brief: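 Inhibition values reflect reduced yeast growth compared with vehicle-treated controls, using a strain engineered with a DNA damage repair defect.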
# [17] = at 5.0 µM (retest, dose inferred, filed as 0.5)
# [18] = at 50.0 µM (retest, dose inferred, filed as 5.0)
smiles,measurement,setting,value
CCCCCCCCCCCCCCCCCCN(C)CC(COP(=O)([O-])OCC[N+](C)(C)C)OC (stereo unspecified),growth inhibition,[1]; at 1.2 µM,-14%
same,growth inhibition,[1]; at 3.7 µM,-24%
same,growth inhibition,[1]; at 11.0 µM,97% (active)
same,growth inhibition,[1]; at 33.0 µM,98% (active)
same,growth inhibition,[1]; at 100.0 µM,98% (active)
same,growth inhibition,[2]; at 1.2 µM,0%
same,growth inhibition,[2]; at 3.7 µM,-2%
same,growth inhibition,[2]; at 11.0 µM,97% (active)
same,growth inhibition,[2]; at 33.0 µM,99% (active)
same,growth inhibition,[2]; at 100.0 µM,99% (active)
same,growth inhibition,[3]; at 1.2 µM,-4%
same,growth inhibition,[3]; at 3.7 µM,43%
same,growth inhibition,[3]; at 11.0 µM,98% (active)
same,growth inhibition,[3]; at 33.0 µM,98% (active)
same,growth inhibition,[3]; at 100.0 µM,98% (active)
same,growth inhibition,[4]; at 1.2 µM,21%
same,growth inhibition,[4]; at 3.7 µM,32%
same,growth inhibition,[4]; at 11.0 µM,97% (active)
same,growth inhibition,[4]; at 33.0 µM,99% (active)
same,growth inhibition,[4]; at 100.0 µM,98% (active)
same,growth inhibition,[5]; at 1.2 µM,8%
same,growth inhibition,[5]; at 3.7 µM,18%
same,growth inhibition,[5]; [17],17%
same,growth inhibition,[5]; at 11.0 µM,98% (active)
same,growth inhibition,[5]; at 33.0 µM,98% (active)
same,growth inhibition,[5]; [18],98% (active)
same,growth inhibition,[5]; at 50.0 µM,88.2% (active)
same,growth inhibition,[5]; at 100.0 µM,98% (active)
same,growth inhibition,[6]; at 1.2 µM,13%
same,growth inhibition,[6]; at 3.7 µM,18%
same,growth inhibition,[6]; [17],11%
same,growth inhibition,[6]; at 11.0 µM,94% (active)
same,growth inhibition,[6]; at 33.0 µM,99% (active)
same,growth inhibition,[6]; [18],99% (active)
same,growth inhibition,[6]; at 50.0 µM,93.4% (active)
same,growth inhibition,[6]; at 100.0 µM,99% (active)
same,growth inhibition,[7]; at 1.2 µM,2%
same,growth inhibition,[7]; at 3.7 µM,4%
same,growth inhibition,[7]; at 11.0 µM,98% (active)
same,growth inhibition,[7]; at 33.0 µM,99% (active)
same,growth inhibition,[7]; at 100.0 µM,99% (active)
same,growth inhibition,[8]; [17],78% (active)
same,growth inhibition,[8]; [18],99% (active)
same,growth inhibition,[8]; at 50.0 µM,91.1% (active)
same,growth inhibition,[9]; at 1.2 µM,15%
same,growth inhibition,[9]; at 3.7 µM,6%
same,growth inhibition,[9]; at 11.0 µM,96% (active)
same,growth inhibition,[9]; at 33.0 µM,98% (active)
same,growth inhibition,[9]; at 100.0 µM,98% (active)
same,growth inhibition,[10]; [17],22%
same,growth inhibition,[10]; [18],98% (active)
same,growth inhibition,[10]; at 50.0 µM,89.8% (active)
same,growth inhibition,[11]; at 1.2 µM,9%
same,growth inhibition,[11]; at 3.7 µM,-8%
same,growth inhibition,[11]; [17],33%
same,growth inhibition,[11]; at 11.0 µM,98% (active)
same,growth inhibition,[11]; at 33.0 µM,98% (active)
same,growth inhibition,[11]; [18],99% (active)
same,growth inhibition,[11]; at 50.0 µM,90% (active)
same,growth inhibition,[11]; at 100.0 µM,98% (active)
same,growth inhibition,[12]; at 1.2 µM,-1%
same,growth inhibition,[12]; at 3.7 µM,0%
same,growth inhibition,[12]; at 11.0 µM,-17%
same,growth inhibition,[12]; at 33.0 µM,60%
same,growth inhibition,[12]; at 100.0 µM,98% (active)
same,growth inhibition,[13]; at 1.2 µM,5%
same,growth inhibition,[13]; at 3.7 µM,11%
same,growth inhibition,[13]; at 11.0 µM,98% (active)
same,growth inhibition,[13]; at 33.0 µM,99% (active)
same,growth inhibition,[13]; at 100.0 µM,99% (active)
same,growth inhibition,[14]; at 1.2 µM,-15%
same,growth inhibition,[14]; at 3.7 µM,-1%
same,growth inhibition,[14]; at 11.0 µM,97% (active)
same,growth inhibition,[14]; at 33.0 µM,99% (active)
same,growth inhibition,[14]; at 100.0 µM,99% (active)
same,growth inhibition,[15]; [17],7%
same,growth inhibition,[15]; [18],98% (active)
same,growth inhibition,[15]; at 50.0 µM,89.5% (active)
same,growth inhibition,[16]; at 1.2 µM,-6%
same,growth inhibition,[16]; at 3.7 µM,11%
same,growth inhibition,[16]; at 11.0 µM,98% (active)
same,growth inhibition,[16]; at 33.0 µM,98% (active)
same,growth inhibition,[16]; at 100.0 µM,98% (active)
COC1=CC(=O)C2C(C1=O)C(c1ccc(Cl)cc1)[C@@H]2C (stereo partly specified),growth inhibition,[1]; at 1.2 µM,12%
same,growth inhibition,[1]; at 3.7 µM,25%
same,growth inhibition,[1]; at 11.0 µM,98% (active)
same,growth inhibition,[1]; at 33.0 µM,99% (active)
same,growth inhibition,[1]; at 100.0 µM,99% (active)
same,growth inhibition,[2]; at 1.2 µM,11%
same,growth inhibition,[2]; at 3.7 µM,23%
same,growth inhibition,[2]; at 11.0 µM,99% (active)
same,growth inhibition,[2]; at 33.0 µM,99% (active)
same,growth inhibition,[2]; at 100.0 µM,99% (active)
same,growth inhibition,[3]; at 1.2 µM,29%
same,growth inhibition,[3]; at 3.7 µM,64%
same,growth inhibition,[3]; at 11.0 µM,98% (active)
same,growth inhibition,[3]; at 33.0 µM,98% (active)
same,growth inhibition,[3]; at 100.0 µM,98% (active)
same,growth inhibition,[4]; at 1.2 µM,21%
same,growth inhibition,[4]; at 3.7 µM,30%
same,growth inhibition,[4]; at 11.0 µM,99% (active)
same,growth inhibition,[4]; at 33.0 µM,99% (active)
same,growth inhibition,[4]; at 100.0 µM,99% (active)
same,growth inhibition,[5]; at 1.2 µM,2%
same,growth inhibition,[5]; at 3.7 µM,12%
same,growth inhibition,[5]; [17],4%
same,growth inhibition,[5]; at 11.0 µM,98% (active)
same,growth inhibition,[5]; at 33.0 µM,98% (active)
same,growth inhibition,[5]; [18],98% (active)
same,growth inhibition,[5]; at 50.0 µM,90.5% (active)
same,growth inhibition,[5]; at 100.0 µM,98% (active)
same,growth inhibition,[6]; at 1.2 µM,34%
same,growth inhibition,[6]; at 3.7 µM,49%
same,growth inhibition,[6]; [17],-12%
same,growth inhibition,[6]; at 11.0 µM,99% (active)
same,growth inhibition,[6]; at 33.0 µM,98% (active)
same,growth inhibition,[6]; [18],99% (active)
same,growth inhibition,[6]; at 50.0 µM,93.8% (active)
same,growth inhibition,[6]; at 100.0 µM,99% (active)
same,growth inhibition,[7]; at 1.2 µM,-3%
same,growth inhibition,[7]; at 3.7 µM,12%
same,growth inhibition,[7]; at 11.0 µM,98% (active)
same,growth inhibition,[7]; at 33.0 µM,99% (active)
same,growth inhibition,[7]; at 100.0 µM,99% (active)
same,growth inhibition,[8]; [17],-10%
same,growth inhibition,[8]; [18],98% (active)
same,growth inhibition,[8]; at 50.0 µM,92% (active)
same,growth inhibition,[9]; at 1.2 µM,19%
same,growth inhibition,[9]; at 3.7 µM,29%
same,growth inhibition,[9]; at 11.0 µM,99% (active)
same,growth inhibition,[9]; at 33.0 µM,99% (active)
same,growth inhibition,[9]; at 100.0 µM,99% (active)
same,growth inhibition,[10]; [17],30%
same,growth inhibition,[10]; [18],98% (active)
same,growth inhibition,[10]; at 50.0 µM,90.5% (active)
same,growth inhibition,[11]; at 1.2 µM,24%
same,growth inhibition,[11]; at 3.7 µM,53%
same,growth inhibition,[11]; [17],41%
same,growth inhibition,[11]; at 11.0 µM,99% (active)
same,growth inhibition,[11]; at 33.0 µM,99% (active)
same,growth inhibition,[11]; [18],99% (active)
same,growth inhibition,[11]; at 50.0 µM,90.8% (active)
same,growth inhibition,[11]; at 100.0 µM,99% (active)
same,growth inhibition,[12]; at 1.2 µM,6%
same,growth inhibition,[12]; at 3.7 µM,22%
same,growth inhibition,[12]; at 11.0 µM,94% (active)
same,growth inhibition,[12]; at 33.0 µM,98% (active)
same,growth inhibition,[12]; at 100.0 µM,99% (active)
same,growth inhibition,[13]; at 1.2 µM,20%
same,growth inhibition,[13]; at 3.7 µM,39%
same,growth inhibition,[13]; at 11.0 µM,98% (active)
same,growth inhibition,[13]; at 33.0 µM,99% (active)
same,growth inhibition,[13]; at 100.0 µM,99% (active)
same,growth inhibition,[14]; at 1.2 µM,33%
same,growth inhibition,[14]; at 3.7 µM,48%
same,growth inhibition,[14]; at 11.0 µM,99% (active)
same,growth inhibition,[14]; at 33.0 µM,99% (active)
same,growth inhibition,[14]; at 100.0 µM,98% (active)
same,growth inhibition,[15]; [17],23%
same,growth inhibition,[15]; [18],98% (active)
same,growth inhibition,[15]; at 50.0 µM,90.5% (active)
same,growth inhibition,[16]; at 1.2 µM,14%
same,growth inhibition,[16]; at 3.7 µM,29%
same,growth inhibition,[16]; at 11.0 µM,97% (active)
same,growth inhibition,[16]; at 33.0 µM,99% (active)
same,growth inhibition,[16]; at 100.0 µM,99% (active)

# From PubChem BioAssay (NCI)
